Experimental data as given in PubChem BioAssay AID1030 (National Center for Advancing Translational Sciences (NCATS), 2008).
In all, about 220,000 compounds went through this assay and about 16,000 (7.3%) were called active. About 25% were inconclusive and are not listed. Calls come from the whole dose curve; as a rule, active = well fitted inhibition curve with a large enough effect (not every such curve was filed as active); inconclusive = small, poorly fitted or top-dose-only effect, or another doubt; inactive = no such curve, though single readings can be large or run the other way. The sample as a whole holds a higher share of actives than the screen did.

Each compound was assayed against Aldehyde dehydrogenase 1A1 (Homo sapiens) (UniProt P00352) (assay: qHTS Assay for Inhibitors of Aldehyde Dehydrogenase 1 (ALDH1A1)). Conditions: Purified ALDH1A1, NADH fluorescence, propionaldehyde substrate; series mostly up to 75.3 µM; activity, negative = inhibition: at the top concentration.
Potency is the fitted concentration of half-maximal effect.
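Throughout, for activity, negative = inhibition: plate controls were no enzyme wells and a reference inhibitor.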

Aldehyde dehydrogenase 1A1 (Homo sapiens), sequence (P00352 whole entry, looked up): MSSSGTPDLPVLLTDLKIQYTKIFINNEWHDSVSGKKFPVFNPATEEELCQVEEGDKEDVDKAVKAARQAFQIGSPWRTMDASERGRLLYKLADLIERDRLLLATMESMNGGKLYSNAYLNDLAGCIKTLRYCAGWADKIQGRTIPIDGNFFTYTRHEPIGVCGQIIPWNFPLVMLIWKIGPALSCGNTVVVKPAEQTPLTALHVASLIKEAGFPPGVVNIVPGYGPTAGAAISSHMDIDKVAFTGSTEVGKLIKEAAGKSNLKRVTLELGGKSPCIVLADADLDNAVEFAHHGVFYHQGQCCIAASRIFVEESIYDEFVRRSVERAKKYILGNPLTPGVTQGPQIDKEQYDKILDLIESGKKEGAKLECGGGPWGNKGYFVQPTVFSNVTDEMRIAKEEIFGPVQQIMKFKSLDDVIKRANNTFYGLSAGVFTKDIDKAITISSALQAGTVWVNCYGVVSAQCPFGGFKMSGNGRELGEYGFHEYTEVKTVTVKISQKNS

Potency, active:
COC(=O)/C=C\C(=O)Nc1cccc([N+](=O)[O-])c1 0.178 µM
Cn1c(SCc2c(F)cccc2Cl)nnc1-c1cnccn1 12.6 µM
O=[N+]([O-])c1c(NCCO)cc(Sc2nc3ccccc3s2)c2nonc12 8.91 µM
CC1CCN(c2nc3c(c(=O)[nH]c(=O)n3C)n2CCCc2ccccc2)CC1 31.6 µM
CS(=O)(=O)N1CCN(c2ccc(C(=O)NC3C4CC5CC(C4)CC3C5)cc2[N+](=O)[O-])CC1 (stereo not drawn) 14.1 µM
COc1ccc2[nH]cc(CCNc3ncnc4ccc(-c5ccc(C(=O)N(C)C)cc5)cc34)c2c1 25.1 µM
COc1ccc(S(=O)(=O)NC(CC(=O)NCc2ccccc2OC)c2ccco2)cc1 (stereo not drawn) 10 µM
O=C(/C=C/c1ccc(Cl)cc1Cl)c1cccnc1 10 µM
CCN(CC)S(=O)(=O)c1ccc(Cl)c(NC(=O)c2ccncc2)c1 12.6 µM
CCCSc1nc2c(c(=O)n(C)c(=O)n2C)n1Cc1ccc(C)cc1 25.1 µM
COc1cc(/C=C/C2=CC(C)(C)NC(=S)N2)cc(OC)c1OC 3.98 µM
CCc1cccc2c(=O)c(C(=O)NCCCOC)c[nH]c12 2 µM
CC(=C1C(=O)c2ccccc2C1=O)N1CCN(c2ccccn2)CC1 12.6 µM

activity, negative = inhibition, inactive:
N/C(=N\S(=O)(=O)c1ccc(Cl)cc1)N1CCOCC1 -1.23%
C/C(=N\NC(=O)c1cccnc1)c1ccc(-n2ccnc2)cc1 8.66%
O=C(Cn1c(N2CCN(C/C=C/c3ccccc3)CC2)nc2ccccc21)c1ccccc1 3.06%
CC(C)(C)NC(=O)NC(=O)COC(=O)C1(C)CC1(Cl)Cl (stereo not drawn) 10.1%
N=C(N)SCc1cccc2ccccc12 6.99%
Cc1ccc(C(NC(=O)N2CCCC2)C(Cl)(Cl)Cl)cc1F (stereo not drawn) 8.02%
CN(C)c1nc(N)nc(CSc2ccccn2)n1 -4.05%
NS(=O)(=O)c1ccc(CNC(=O)c2ccc(Cl)cc2[N+](=O)[O-])cc1 -11.9%
Cc1ccc(NC(=O)N2CCSc3ccccc32)cc1 -7.34%
CCc1ccc(CN(C)Cc2nc(Cc3ccccc3)no2)nc1 -4.1%
O=C(Nc1ccccc1)N1CCN(C(=O)Nc2ccccc2)CC1 1.94%
O=C(c1cccs1)N(C(=O)c1cccs1)c1ccccn1 -0.508%
CN1CCN(S(=O)(=O)c2ccc(NC(=O)C3CCCO3)cc2)CC1 (stereo not drawn) -9.73%
CCOC(=O)C1CCN(C(=O)Nc2ccc(Cl)cc2)CC1 8.47%
CN(C)CCn1c(=S)[nH]c2ccc(Cl)cc2c1=O 7.33%
COC(=O)c1c(NC(=O)CN(c2ccc(C)c(C)c2)S(C)(=O)=O)sc2c1CCCC2 -27.4%
CC(Sc1nc2cc(Cl)ccc2s1)C(=O)Nc1ccc2c(c1)OCO2 (stereo not drawn) -1.3%
C=CCC(C)(O)c1ccco1 (stereo not drawn) 12.8%
COc1ccc(C(=O)CSc2nnc(-c3ccco3)o2)cc1 -14.6%
COC(=O)C1=C(C)NC(=O)/C1=C/c1ccc(CNS(=O)(=O)c2ccc(C)cc2)o1 -9.6%
NS(=O)(=O)c1ccc(NC(=O)COC(=O)c2ccco2)cc1 1.15%
COc1ccc(N2CCN(C(=O)CNC(=O)c3ccc(C(C)(C)C)cc3)CC2)cc1 -14.7%
CSc1ncccc1C(=O)OCc1ccc(Br)cc1 9.11%
Cc1ccc(-c2c(C)n([O-])c3c([n+]2=O)CCC3)cc1 5.63%
Cc1cc(NC(=O)Nc2ccccc2[N+](=O)[O-])no1 -5.73%
CCOc1ccc(S(=O)(=O)Nc2ccncc2)c(C)c1C 3.06%
Clc1cc(-c2ccc(/C=N/n3cnnc3)o2)ccc1Br 9.2%
CCCNC(=O)c1c(Cl)cnn1-c1ccc(C)cc1 0.157%
O=[N+]([O-])c1ccc(NCCCN2CCOCC2)c(Cl)c1 20.4%
Cc1ccc(S(=O)(=O)N(C)CC(=O)OCC(=O)N2CC(=O)Nc3ccccc32)cc1 4.73%
Cc1ccc2nc(-c3ccncc3)cc(C(=O)Nc3ccc(OC(F)F)cc3)c2c1 7.41%
COc1ccc(C(=O)Nc2ccc(CN3CCOCC3)cc2)cc1 -8.55%
COc1ccc2c(c1)O[C@@H](c1ccc3c(c1)OCO3)[C@H](OC(=O)NCCc1ccc(OC)c(OC)c1)C2=O -7.29%
CCN(CC)c1ccc2cc(C(N)=O)/c(=N\NC(=O)c3ccncc3)oc2c1 -10.6%
CC1(C)OC(=O)C(=CNC(CO)C(=O)O)C(=O)O1 (stereo not drawn) 6.92%
NC(=O)Cn1nc([N+](=O)[O-])nc1Oc1ccc(Br)cc1 10.1%
CC(C)C(=O)NC(=S)Nc1ccccc1F -5.01%
Cc1cc(C)cc(NC(=O)CSc2ccccc2)c1 -1.77%
COc1cc(/C=N/O)cc(Br)c1OCc1cccc(Cl)c1 -0.0601%
COc1cc(OC)c(C2=NOC(C(=O)Nc3c(C)n(C)n(-c4ccccc4)c3=O)C2)cc1Cl (stereo not drawn) 5.57%
CCOc1c(OC)cc(C2C(C#N)=C(N)Oc3n[nH]c(-c4ccncc4)c32)cc1OC (stereo not drawn) 1.31%
Cc1c(C(=O)N/N=C/c2ccccc2)[nH]c2c([N+](=O)[O-])cccc12 8.46%
O=C(c1ccc(F)cc1)c1cn(Cc2ccc(F)cc2)c2cc3c(cc2c1=O)OCCO3 8.6%
Cc1ccc(NC(=O)Cn2c(=O)n(CCC(=O)NC3CCN(Cc4ccccc4)CC3)c(=O)c3ccccc32)cc1 8.09%
Cc1ccc(C)c(-n2cc(CN3CCN(C(=O)c4ncn[nH]4)CC3)c(-c3ccccc3)n2)c1 0.725%
